Measurements from PubChem BioAssay AID2568 (National Center for Advancing Translational Sciences (NCATS), 2010).
“And” between values parts separate entries of the source, which are not always exact repeats. Equal values may be shown once. Inconclusive results are not listed. The source made the active and inactive calls. Calls follow the shape of the full dose curve.

Each molecule was assayed against Neuropeptide S receptor (Homo sapiens) (UniProt Q6W5P4) (assay: Confirmation Concentration-Response Assay for Antagonists of the Neuropeptide S Receptor: cAMP Signal Transduction, SAR for Probe). Details: CHO-NPSR cells, cAMP TR-FRET, antagonist mode; series mostly up to 47.8 µM.
Source text: NIH Chemical Genomics Center [NCGC] NIH Molecular Libraries Probe Production centers Network [MLPCN] MLPCN Grant: X01-DA026210-01 Assay Submitter (PI): Heilig, Markus Alexander NCGC Assay Overview: Neuropeptide S receptor (NPSR), previously known as GPR154, is a recently de-orphanized G protein coupled receptor. Its endogenous ligand is the 20 amino acids peptide Neuropeptide S (NPS). […] NPS and its receptor are found in various tissues. Specifically they are highly expressed in brain areas that have been implicated in modulation of arousal, stress and anxiety. Central administration of NPS in mice produces an unusual profile of activity by inducing wakefulness and arousal, while at the same time suppressing anxiety. Therefore, NPSR may represent a novel drug target for the treatment of sleep and anxiety disorders. To identify NPSR antagonists, we developed a cell-based cAMP assay. NPS can stimulate the production of cAMP in Chinese hamster ovary cells stably expressing NPS receptor. This change in intracellular cAMP level can be detected by a homogeneous LANCE cAMP assay based on the TR-FRET (time resolved fluorescence resonance energy transfer) between a europium-labeled cAMP tracer complex and a cAMP-specific antibody labeled with Alexa Fluor 647. The europium-labeled cAMP tracer complex is formed by the tight interaction between Biotin-cAMP (b-cAMP) and streptavidin labeled with Europium-W8044 chelate (Eu-SA). Light pulse at 320 nm excites the europium of the cAMP tracer and the energy emitted is transferred to the Alexa molecule bound to the cAMP antibody, generating a TR-FRET signal at 665 nm. Residual energy from the europium will produce a light at 620 nm. The native unlabeled cAMP from cell lysates competes with the europium-cAMP tracer for antibody binding and reversely reduces the emission signal of Alexa by interrupting FRET between the two labeled molecules. Both emission signals from the FRET donor (620 nm) and the acceptor (665 nm) can be detected by a plate reader in the TRF mode. Expression of result in fluorescence ratio (665 nm/620 nm) helps to normalize differences due to cell density and reagent dispensing. This assay was successfully optimized to a 1536-well plate format. Select compounds from the primary screen (AID 1461) were chosen for confirmation based on potency, efficacy, SAR, and activity across other assays in PubChem and at NCGC. Other compounds are analogs of active compounds from the primary screen.
NCGC Assay Protocol Summary: A Chinese hamster ovary (CHO) cell line stably expressing the NPS receptor (CHO-NPSR) was obtained from Dr. Heilig lab at NIAAA and maintained in F-12 Kaighn's media (Invitrogen, Carlsbad, CA, 21127) supplemented with 10 % FBS, 100 units/ml penicillin, 100 ug/ml streptomycin and 250 ug/ml geneticin at 37C, 5% CO2 in a humidified atmosphere. Before the assay, aliquots of cells were frozen and stored at -135C. The assay was performed in 1536-well format. Data are reported for both the ratio of the two emission wavelengths, and also for the component 'donor' channel, Em2=620. […] IC50 values were determined from concentration-response data modeled with the standard Hill equation. NPS 1536-well assay protocol: (1) Fresh or frozen CHO-NPSR cells were suspended in F-12 Kaighn's media supplemented with 10 % FBS, 100 units/ml penicillin and 100 ug/ml streptomycin. Cells were plated at 4 ul/well (1200 cells) to white, tissue culture treated 1536-well plates, and then cultured at 37C, 5 % CO2 for 16 to 30 hours. (2) Add 23 nl/well of compound in DMSO solution. The final titration for each compound was between 0.6 nM and 46 uM. (3) Add 1 ul of stimulation reagent (1X HBSS buffer, 5 mM HEPES, 0.1% BSA, 500 uM RO-201724 (Sigma-Aldrich, B8279), 1.5% Alexa 647-labeled anti-cAMP antibody (from Perkin Elmer), 100 nM NPS) (4) Incubation at 37C, 5 % CO2 for 60 min. (5) Add 1 ul/well detection reagent. […]

Sequence of Neuropeptide S receptor (Homo sapiens) (Q6W5P4 whole entry, looked up): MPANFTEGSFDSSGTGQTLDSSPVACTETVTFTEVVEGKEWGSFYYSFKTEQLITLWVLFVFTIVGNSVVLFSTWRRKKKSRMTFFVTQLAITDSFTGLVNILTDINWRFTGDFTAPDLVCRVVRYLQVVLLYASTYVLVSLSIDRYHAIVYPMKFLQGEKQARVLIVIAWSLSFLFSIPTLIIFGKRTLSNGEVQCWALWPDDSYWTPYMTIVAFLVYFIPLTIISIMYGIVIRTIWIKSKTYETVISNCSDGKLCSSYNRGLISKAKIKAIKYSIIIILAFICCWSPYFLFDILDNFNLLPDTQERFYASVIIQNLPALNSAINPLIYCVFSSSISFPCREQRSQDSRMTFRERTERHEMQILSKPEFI

**Q.** `Cc1c(P(=S)(c2ccccc2)c2ccccc2)[n+]2ccccc2n1C` was tested. Which Potency did it give?
**A.** 2.23 µM (active) and 4.87 µM (active)

**Q.** `Cc1c(P(=S)(c2ccccc2)c2ccccc2)c2ccccc2n1C` was tested. Which Potency did it give?
**A.** 31.5 µM (active)

**Q.** How did the Potency turn out when `Cc1nc2ccccn2c1P(=S)(c1ccccc1)c1ccccc1` was run?
**A.** 25 µM (active)

**Q.** Which Potency does the source give for `Cc1c(P(=S)(c2ccccc2)c2ccccc2)[n+]2ccccc2n1CCc1ccccc1` here?
**A.** 2.5 µM (active)

**Q.** Which Potency does the source give for `S=P(c1ccccc1)(c1ccccc1)c1c(-c2ccccc2)[nH]c2ccccc12` here?
**A.** 31.5 µM (active)

**Q.** Which Potency does the source give for `Cn1c(-c2ccccc2)c(P(=S)(c2ccccc2)c2ccccc2)c2ccccc21` here?
**A.** inactive

**Q.** `Cc1c(P(=S)(c2ccccc2)c2ccccc2)[n+]2ccccc2n1Cc1ccccc1` was tested. Which Potency did it give?
**A.** 1.99 µM (active)

**Q.** How did the Potency turn out when `S=P(c1ccccc1)(c1ccccc1)c1c[n+](Cc2ccccc2)c2ccccn12` was run?
**A.** 9.96 µM (active)

**Q.** Which Potency does the source give for `Cc1c(P(=S)(c2ccccc2)c2ccccc2)[n+]2ccccc2n1C/C=C/c1ccccc1` here?
**A.** 0.387 µM (active)

**Q.** For `Cc1[nH]c2ccccc2c1P(=S)(c1ccccc1)c1ccccc1`, which Potency is on record?
**A.** 39.7 µM (active)

**Q.** For `Cc1c(P(=S)(c2ccccc2)c2ccccc2)[n+]2ccccc2n1CCCc1ccccc1`, which Potency is on record?
**A.** 0.772 µM (active)
